Results filed as inconclusive are left out. Where a call stands in place of a potency, no number is given. Activity calls are given as the source filed them. The call rests on the fitted dose curve.
What was measured:
[1] = Cytotoxicity counterscreen for inhibitors of SARS-CoV-2 cell entry (AID 1645845); settings: outcome: dose series up to 57.1 µM unless noted; further: nearly all actives have a fitted effect of over 50% in size
Method in brief: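 After a 15 min room-temperature ATPLite 1step step, luminescence reflected ATP remaining in HEK293-ACE2 cells exposed to compound for 1 h plus 48 h at 37 C, with percent activity set by cell and no-cell controls.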

[2] = Primary qHTS to identify inhibitors of SARS-CoV-2 cell entry (AID 1645846); settings: SARS-CoV-2 pseudovirus cell entry assay, luminescence; activity change, negative = inhibition: at 57.1 µM (top of the series) unless noted; further: nearly all actives have a fitted effect of over 45% in size
Method in brief: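 Luminescence readout (Bright-Glo luciferase) 48 h after pseudoparticle addition. HEK293-ACE2 cells, 1500/well; compound pre-incubation 1 h; Normalized to spike PP and bald PP.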
Potency means the concentration at half of the fitted maximal effect.

Q: Which Potency [1] does the source give for `N=C1S/C(=C\c2ccc(-c3ccc4c(c3)C(=O)NC4=O)o2)C(=O)N1c1ccc(Br)cc1` here?
A: Its Potency is “inactive”.

Q: And the activity change, negative = inhibition [2]?
A: Its activity change, negative = inhibition is -8.86% [at 27.1 µM].

Q: With `Cc1cc(O)c(-c2ccc([C@@H](C)CN)cc2)c2c1[nH]c(=O)c1sccc12` as the compound, how does the Potency [1] read?
A: Its Potency is “inactive”.

Q: What about the activity change, negative = inhibition [2] of the same compound?
A: Its activity change, negative = inhibition is -4.37%.

Q: For `NC[C@@](O)(c1ccc(Cl)cc1)c1ccc(-c2cn[nH]c2)cc1`, which Potency [1] is on record?
A: Its Potency is 28.2 µM (active).

Q: What does the source list for `N#CCC1(n2cc(-c3ncnc4[nH]ccc34)cn2)CN(C2CCN(C(=O)c3ccnc(C(F)(F)F)c3F)CC2)C1`?
A: Potency [1]: inactive; Potency [2]: inactive

Q: Which Potency [1] does the source give for `C=Cc1cc(O)cc2nc(-c3ccc(O)c(F)c3)oc12` here?
A: Its Potency is “inactive”.

Q: And the activity change, negative = inhibition [2]?
A: Its activity change, negative = inhibition is -0.0201%.

Q: With `C[C@H]1O[C@H](O[C@H]2[C@H](O)[C@@H](O)[C@@H](O[C@H]3[C@H](O)[C@@H](O)C(O)O[C@@H]3CO)O[C@@H]2CO)[C@H](O)[C@@H](O)[C@@H]1N[C@H]1C=C(CO)[C@@H](O)[C@H](O)[C@H]1O` (stereo partly specified) as the compound, how does the Potency [1] read?
A: Its Potency is “inactive”.

Q: What about the activity change, negative = inhibition [2] of the same compound?
A: The activity change, negative = inhibition was -16.5%.

Q: For `C=CC(=O)N1CCC(C2CCNc3c(C(N)=O)c(-c4ccc(Oc5ccccc5)cc4)nn32)CC1` (stereo unspecified), which Potency [1] is on record?
A: Its Potency is “inactive”.

Q: Which Potency [1] does the source give for `CC(C)Cc1ccc([C@@H](C)C(=O)NS(C)(=O)=O)cc1` here?
A: Its Potency is “inactive”.

Q: What about the activity change, negative = inhibition [2] of the same compound?
A: The activity change, negative = inhibition was 3.55%.

Q: Which results are given for `CCCCCCCCCCCCC[N+](C)(C)Cc1ccccc1`?
A: Potency [1]: 20 µM (active); Potency [2]: 20 µM (active)

Q: With `O=C(NCCCNC(=O)c1ccc[nH]c1=O)c1cc(-c2ccccc2)on1` as the compound, how does the Potency [1] read?
A: Its Potency is “inactive”.

Q: And the Potency [2]?
A: Its Potency is “inactive”.

Q: Which activity change, negative = cytotoxicity [1] does the source give for `CN1CCN(C(=O)[C@H]2[C@@H](C(=O)O)[C@H]3CC[C@@H]2O3)CC1` here?
A: The activity change, negative = cytotoxicity was 2.39% [at 11.3 µM] (inactive).

Q: What about the activity change, negative = inhibition [2] of the same compound?
A: The activity change, negative = inhibition was -6.02% [at 11.3 µM].

Q: With `O=C(NCC(=O)N1CCCC1)Nc1ccc2cnccc2c1` as the compound, how does the Potency [1] read?
A: The Potency was “inactive”.

Q: And the activity change, negative = inhibition [2]?
A: Its activity change, negative = inhibition is -15.6%.

Q: For `CC(=O)[C@]1(N)Cc2c(O)c3c(c(O)c2[C@@H](O[C@H]2C[C@H](O)[C@H](O)CO2)C1)C(=O)c1ccccc1C3=O`, which Potency [1] is on record?
A: The Potency was “inactive”.

Q: What about the Potency [2] of the same compound?
A: Its Potency is “inactive”.

Q: With `O=C(CCNC(=O)c1ccc(OC(F)(F)F)cc1)N[C@@H]1CCCc2ccccc21` as the compound, how does the Potency [1] read?
A: The Potency was “inactive”.

Q: And the activity change, negative = inhibition [2]?
A: Its activity change, negative = inhibition is 4.82%.

Q: For `Cc1ccc(Nc2cc(N[C@@H]3CCCC[C@@H]3N)nnc2C(N)=O)nc1C`, which Potency [1] is on record?
A: Its Potency is “inactive”.

Q: And the Potency [2]?
A: Its Potency is “inactive”.

Q: For `C=CCNC1=C2C[C@@H](C)C[C@H](OC)[C@H](O)[C@@H](C)/C=C(\C)[C@H](OC(N)=O)[C@@H](OC)/C=C\C=C(/C)C(=O)NC(=CC1=O)C2=O`, which Potency [1] is on record?
A: Its Potency is 25.1 µM (active).

Q: What about the Potency [2] of the same compound?
A: The Potency was 14.1 µM (active).

Q: Which Potency [1] does the source give for `CC(C)N(CCCNC(=O)Nc1ccc(C(C)(C)C)cc1)C[C@H]1O[C@@H](n2cc(Br)c3c(N)ncnc32)[C@H](O)[C@@H]1O` here?
A: The Potency was 31.6 µM (active).

Q: What about the Potency [2] of the same compound?
A: The Potency was 35.5 µM (active).

Q: With `CC(=O)N[C@H]1[C@H](O[C@@H]2c3ccc(c(Cl)c3)Oc3cc4cc(c3O[C@@H]3O[C@H](CO)[C@@H](O)[C@H](O)[C@H]3NC(=O)CCCCCCCC(C)C)Oc3ccc(cc3Cl)C[C@H]3NC(=O)[C@H](N)c5ccc(O)c(c5)Oc5cc(O)cc(c5)[C@H](NC3=O)C(=O)N[C@H]4C(=O)N[C@H]3C(=O)N[C@@H]2C(=O)N[C@@H](C(=O)O)c2cc(O)cc(O[C@H]4O[C@H](CO)[C@@H](O)[C@H](O)[C@@H]4O)c2-c2cc3ccc2O)O[C@H](CO)[C@@H](O)[C@@H]1O` as the compound, how does the Potency [1] read?
A: Its Potency is “inactive”.

Q: What about the activity change, negative = inhibition [2] of the same compound?
A: Its activity change, negative = inhibition is -12.4%.

Q: With `CC#Cc1cncc(-c2ccc3c(c2)[C@@]2(N=C(C)C(N)=N2)C2(CCC(OC)CC2)C3)c1` (stereo partly specified) as the compound, how does the Potency [1] read?
A: Its Potency is “inactive”.

Q: What about the Potency [2] of the same compound?
A: Its Potency is “inactive”.

Q: Which Potency [1] does the source give for `COc1ccc(S(=O)(=O)N[C@@H](CNc2nc(C)nc(N3CCC(c4ccc5c(n4)NCCC5)CC3)c2C)C(=O)O)cc1` here?
A: The Potency was “inactive”.

Q: What about the activity change, negative = inhibition [2] of the same compound?
A: Its activity change, negative = inhibition is -3.98%.

Q: With `CC1(C)CCC2(CC1)N[C@@H](C(=O)N[C@@H]1CC[C@@H](C(N)=O)OC1)[C@H](c1ccnc(Cl)c1F)[C@]21C(=O)Nc2cc(Cl)ccc21` as the compound, how does the Potency [1] read?
A: Its Potency is “inactive”.

Q: And the activity change, negative = inhibition [2]?
A: Its activity change, negative = inhibition is -20.9% [at 37.9 µM].

Q: With `Cc1cc(C)c2c(c1)[C@@H](N(Cc1cc(C(F)(F)F)cc(C(F)(F)F)c1)c1nnn(C)n1)CCCN2CC1CCC(C(=O)O)CC1` (stereo partly specified) as the compound, how does the Potency [1] read?
A: The Potency was “inactive”.

Q: What about the activity change, negative = inhibition [2] of the same compound?
A: The activity change, negative = inhibition was -28%.

Q: Which Potency [1] does the source give for `CC1=C2[N-][C@H]([C@H](CC(N)=O)[C@@]2(C)CCC(=O)NC[C@@H](C)OP(=O)([O-])O[C@H]2[C@@H](O)[C@@H](n3cnc4cc(C)c(C)cc43)O[C@@H]2CO)[C@]2(C)N=C(C(C)=C3N=C(C=C4N=C1[C@@H](CCC(N)=O)C4(C)C)[C@@H](CCC(N)=O)[C@]3(C)CC(N)=O)[C@@H](CCC(N)=O)[C@]2(C)CC(N)=O.O.[Co+2]` here?
A: Its Potency is “inactive”.

Q: What about the activity change, negative = inhibition [2] of the same compound?
A: Its activity change, negative = inhibition is -20.3%.

Q: Which Potency [1] does the source give for `COc1ccc(Oc2cc(NCCC(F)(F)F)c3ncc(-c4ccc(C(=O)NC5CC5)c(C)c4)n3n2)c(F)c1F` here?
A: Its Potency is “inactive”.

Q: And the activity change, negative = inhibition [2]?
A: Its activity change, negative = inhibition is -12.1%.

Q: What does the source list for `O=C(O)c1ccc(CN2CCC(CN[C@@H]3C[C@H]3c3ccccc3)CC2)cc1`?
A: Potency [1]: inactive; Potency [2]: inactive

Q: For `Cc1ccc(-c2ccc3ncc4c(c3n2)n(C2CCN(C(=O)[C@H](C)O)CC2)c(=O)n4C)cn1`, which Potency [1] is on record?
A: Its Potency is “inactive”.

Q: And the activity change, negative = inhibition [2]?
A: The activity change, negative = inhibition was -95.8%.

Q: Which Potency [1] does the source give for `Fc1ccc(-c2nc(-c3ccccc3F)[nH]c2-c2ccncc2)cc1` here?
A: The Potency was “inactive”.

Q: And the activity change, negative = inhibition [2]?
A: Its activity change, negative = inhibition is -6.32%.

Q: Which results are given for `C[C@@H]1CCN(C(=O)N2CCCC2)C[C@@H]1N(C)c1ncnc2[nH]ccc12`?
A: Potency [1]: inactive; Potency [2]: inactive

Q: For `CN[C@@H]1[C@@H](O)[C@@H](O[C@@H]2[C@@H](O)[C@H](O[C@H]3O[C@H](CN)[C@@H](O)[C@H](O)[C@H]3O)[C@@H](N)C[C@H]2NC(=O)C(O)CN)OC[C@]1(C)O` (stereo partly specified), which Potency [1] is on record?
A: Its Potency is “inactive”.

Q: And the Potency [2]?
A: The Potency was “inactive”.

Source: PubChem BioAssay (NCATS)
